# Measurements taken from PubChem BioAssay (NCATS).
# Unmarked numbers belong to inactive results. The source made the active and inactive calls. Calls come from the whole dose curve; as a rule, active = well fitted curve in the direction sought with a large enough effect; inactive = no such curve, though single readings can be large or run the other way.
# Test: qHTS for small molecule inhibitors of Yes1 kinase: Counter Assay (AID 686950);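 note: no kinase present so only ADP-Glo detection of a fixed ADP amount is tested; luminescence from ADP-Glo reporting ADP in a fixed ATP and ADP mixture; 0% = DMSO wells with ATP plus ADP and -100% = ATP-only wells without ADP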
# Conditions: series mostly up to 76.9 µM; activity change, negative = inhibition: at the top concentration
# Procedure, shortened: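 ADP-Glo luminescence read after a 60 min room-temperature incubation of compound with an ATP/ADP mix (0.08 mM/0.02 mM) and no kinase, following a 20 min compound preincubation. Signal scaled between ATP+ADP (max) and 0.1 mM ATP-only (min) wells; Tris pH 7.5, Mg2+, DTT.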
SMILES,"activity change, negative = inhibition [%]",outcome
Cc1cc(-c2ccco2)cc(C)c1C=Cc1cncc(-c2nn[nH]n2)c1,18.7,–
CS(=O)(=O)CCNCc1ccc(-c2ccc3ncnc(Nc4ccc(OCc5ccccc5)cc4)c3c2)o1,0.334,–
CC(=O)Nc1cccc(C#Cc2cncnc2Nc2ccc(OCc3cccc(F)c3)c(Cl)c2)n1,4.46,–
ON=C1CCc2cc(-c3nc(C4CCNCC4)[nH]c3-c3ccncc3)ccc21,129,–
COC(=O)Nc1nc2ccc(Oc3ccc(NC(=O)Nc4cccc(C(=O)O)c4)cc3)cc2[nH]1,2.02,–
Nc1ccc(C#Cc2cncnc2Nc2ccc(OCc3cccc(F)c3)c(Cl)c2)cc1,2.24,–
COC(=O)c1sc(-n2cnc3cc(OC)c(OC)cc32)cc1OCc1ccccc1C(F)(F)F,2.1,–
O=S1CCN(Cc2ccc(-c3ccc4ncnc(Nc5ccc(OCc6ccccc6)c(Cl)c5)c4c3)o2)CC1,1.1,–
CCS(=O)(=O)c1ccc(OC)c(Nc2ncc(-c3cccc(F)c3)o2)c1,4.68,–
NS(=O)(=O)c1ccc(N=Nc2c(O)[nH]c3ccc(Cl)cc23)cc1,2.71,–
Oc1[nH]c2ccccc2c1C=Nc1ccc(-n2cncn2)cc1,-0.552,–
CS(=O)(=O)Nc1ccc(N=Cc2c(O)[nH]c3ccccc23)cc1,7.81,–
CCN1CCC(CC(=O)Nc2n[nH]c3nc(-c4cccs4)c(Br)cc23)CC1,7.37,–
NCc1ccc(-c2nc(-c3ccc(Cl)c(O)c3)c(-c3ccncc3)[nH]2)cc1,7.83,–
COc1cc(C=NNc2ncnc3c2cnn3C(C)C)ccc1O,3.6,–
CCn1c(-c2nonc2N)nc2c(C#CCN)ncc(OCCCN)c21,2.47,–
COc1cc2ncn(-c3cc(OCc4ccccc4Cl)c(C(N)=O)s3)c2cc1OC,2.17,–
CN(C)c1ccc2[nH]c(O)c(C=Nc3ccc(S(N)(=O)=O)cc3)c2c1,0.337,–
NS(=O)(=O)c1ccc(N=Nc2c(O)[nH]c3ccc(C(=O)NCc4ccncc4)cc23)cc1,6.21,–
O=C1NC(=O)C(c2ccc(Cl)cc2)=C1Nc1ccc(Cl)c(C(=O)O)c1,5.75,–

SMILES,"activity change, negative = inhibition [%]",outcome
Cc1ccc(O)cc1Nc1ccnc2ccc(S(C)(=O)=O)cc12,-1.73,–
COc1cccc(-n2ncc3c(NN=Cc4cccc(F)c4)ncnc32)c1,-1.92,–
Nc1nccc(-c2c(-c3ccc(F)cc3)ncn2C2CCNCC2)n1,–,inactive
COc1cc(C)c(NC(=O)CN(C)C)cc1Nc1nc(Nc2cccc(F)c2C(N)=O)c2cc[nH]c2n1,7.37,–
Nc1ncc(-c2cccc(S(N)(=O)=O)c2)c2scc(-c3ccc(F)c(Cl)c3)c12,4.98,–
Cc1nnc(-c2cccc(-c3ccc(C(=O)NCC4CC4)cc3)c2)o1,-0.614,–
Cc1ccc(C(=O)NC2CC2)cc1-c1ccc2[nH]ncc2c1,7.88,–
CC1=C(C(=O)Nc2ccc3n[nH]c(C)c3c2)C(c2ccc(C(F)(F)F)cc2)CC(=O)N1 (stereo not given),0.628,–
COC(=O)c1cncc(C=Cc2c(C)cc(O)cc2C)c1,0.356,–
CC(Oc1cc(-n2cnc3ccc(OC4CCN(C)CC4)cc32)sc1C(N)=O)c1ccccc1Cl (stereo not given),-1.14,–
CCn1c(-c2nonc2N)nc2c(C#CC(C)(C)O)ncc(OCC3CCNCC3)c21,2.62,–
CCCN1CCC(c2ccc(Nc3nc(Nc4cc(F)ccc4C(N)=O)c4cc[nH]c4n3)c(OC)c2)CC1,116,–
CN(C)CCNC(=O)Nc1ccc(N(C)c2ccnc(Nc3ccc(CS(C)(=O)=O)cc3)n2)cc1,-2.09,–
NC(=O)c1sc(-n2cnc3ccccc32)cc1OCc1ccccc1Br,7.7,–
COC(=O)Nc1nc2ccc(Oc3cccc(NC(=O)Nc4cc(C(F)(F)F)ccc4F)c3)cc2[nH]1,3.99,–
NS(=O)(=O)c1ccc(Nc2cc(-c3cccc(O)c3)[nH]n2)cc1,4.8,–
O=C1NC(=O)C(c2cccc(Cl)c2)=C1Nc1ccc(O)c(Cl)c1,5.25,–
CNC(=O)c1cncc(C=Cc2ccccc2Cl)c1,6.69,–
NC(=O)c1ccc(Oc2nccc(-c3c(-c4ccc(F)cc4)ncn3C3CCNCC3)n2)cc1,-1.1,–
COc1ccc(-c2cc3c(N)ncnc3o2)cc1,-0.139,–
